Screens deposited in PubChem by National Center for Advancing Translational Sciences (NCATS).
A selection: hits, their analogues and other compounds. The true share with any hit is near 10%.
3T3 cytotox = NIH 3T3 cell cytotoxicity; NIH 3T3 viability, CellTiter-Glo ATP luminescence, 48-72 h; Potency, µM (top dose mostly 96.7 µM), without a hit: top-dose activity change, negative = cytotoxicity, actives largely listed as inhibitors; hit rate 4.3% among 94,000; further: nearly all actives have a fitted effect of over 55% in size
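Luminescent ATP readout (CellTiter-Glo, 10 min RT) after 48 or 72 hr compound exposure of NIH 3T3 cells seeded at 400 cells/well in 1536-well format; quantitative HTS.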
Luciferase inh = blocks purified firefly luciferase enzyme activity. P08659. purified P. pyralis luciferase, luminescence, biochemical. Potency, µM (highest dose often 115 µM), usual class: inhibitors. hit rate 2.5% among 76,000; further: nearly all actives have a fitted effect of over 65% in size
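Luminescence read by CCD imager after adding enzyme (10nM final) to wells holding compound, titrated in qHTS. Substrates 10uM each D-luciferin and ATP; buffer 50mM Tris acetate pH 7.5, 10mM Mg acetate, Tween-20, BSA.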
NPR1 antag = antagonists of human natriuretic peptide receptor Npr1; HEK293 hNpr1 GloSensor cGMP, ANP-stimulated luminescence; Potency, µM (highest dose often 46.3 µM), for the others: at the highest dose activity change, negative = inhibition, actives largely listed as inhibitors; hit rate 1.6% among 76,000; AID 1347048; calls by dose curve; further: nearly all actives have a fitted effect of over 60% in size
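HEK293 cells stably expressing human Npr1 and cGMP GloSensor pGS-40F, loaded 2 h with 2% GloSensor reagent, given compound 30 min at room temperature. Luminescence read before and 20 min after 0.1 nM hNppA.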
HEK293 tox = kills HEK 293 cells; hit rate 6.6% among 94,000; HEK 293 viability, ATP luminescence (CellTiter-Glo), 48-72 h; Potency, µM (doses to about 115 µM), for the others: top-dose activity change, negative = cytotoxicity, usual class: inhibitors; further: nearly all actives have a fitted effect of over 60% in size
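Cytotoxicity was scored by loss of ATP-coupled luminescence (CellTiter-Glo) in HEK 293 cells. Compound treatment ran 48 or 72 hr at 37 degree Celsius, 5% CO2, 95% humidity.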
GPT2 inh = blocks human glutamate pyruvate transaminase 2; AID 1671188; Recombinant GPT2, coupled pyruvate oxidase/HRP Amplex Red fluorescence; Potency, µM (series often up to 57.7 µM), without a hit: top-dose activity change, negative = inhibition, usual class: inhibitors; hit rate 0.25% among 100,000; further: nearly all actives have a fitted effect of over 60% in size
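Fluorescence read-out: pyruvate from GPT2 turnover coupled to pyruvate oxidase, HRP and Amplex Red (0.2mM ThPP, 0.2U/mL PO and HRP, 50uM Amplex final). Substrates 250uM a-KG, 2mM L-alanine; enzyme 10ng/uL; 30 min RT.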
* = called active by the depositor; ! = not confirmed by another sample; [ ] = dose if it differs, or a comment. Unless noted, the call rests on the fitted dose curve; in most records, active means well fitted curve in the direction sought with a large enough effect; inconclusive means small, poorly fitted or top-dose-only effect, or another doubt; inactive means no such curve, though single readings can be large; an effect the other way counts as inactive or inconclusive. On the % scale 0 is the no-effect control and ±100 the full control effect; potency means the concentration at half of the fitted maximal effect.

Screening CCOc1ccccc1CNC(=O)c1cc2n(n1)CC(c1ccc(Cl)cc1)OC2 (configuration not stated) returned 3T3 cytotox inconclusive, Luciferase inh inactive, NPR1 antag -30%, HEK293 tox 25µM* and GPT2 inh -2%.
`COCCNC(=O)c1ccc2oc(-c3ccc(OC)nc3)nc2c1` gave 3T3 cytotox -18%, HEK293 tox inconclusive and GPT2 inh -15%.
For CNC(=O)c1cc(C2CC2)nc2c1c(C1CCN(C(=O)NC3CCCC3)C1)nn2C (configuration not stated) the results were 3T3 cytotox -1% and HEK293 tox -4%.
`Cc1nn(-c2ccc(C(C)C)cc2)c(C)c1[C@@H]1C=C[C@@H](NC(=O)NCc2ccccc2)C1` gave 3T3 cytotox 25µM*, Luciferase inh inconclusive, NPR1 antag 7.1µM*, HEK293 tox 25µM* and GPT2 inh inactive.
`Cc1ccc(-c2cccc(CN3CCCC(NC(=O)Cc4ccccn4)C3)c2)cc1Cl` (configuration not stated) gave 3T3 cytotox 25µM*, HEK293 tox -20% and GPT2 inh inactive.
CC(C)(C)C(=O)N1CCN(C(=O)c2nc3cccnc3n(CCc3ccccc3)c2=O)CC1 was read as 3T3 cytotox -25%, HEK293 tox -8% and GPT2 inh inactive.
`CCOc1ccccc1C(=O)N1CCN(c2cc(-c3ccc(F)cc3)[nH]n2)CC1` gave 3T3 cytotox inconclusive, Luciferase inh inactive, NPR1 antag -11%, HEK293 tox inconclusive and GPT2 inh inactive.
For O=C(c1cccc(Cl)c1)N1CCC2(C1)C(=O)N(CCc1ccccc1)c1ccccc12 (configuration not stated) the results were 3T3 cytotox 40µM*!, Luciferase inh inactive, NPR1 antag inconclusive, HEK293 tox 28µM* and GPT2 inh inconclusive.
O=C(NCCc1ccc(Cl)cc1)C1CCN(Cc2ccccc2-c2cccnc2)CC1 was read as 3T3 cytotox inconclusive, HEK293 tox inconclusive and GPT2 inh inactive.
For CC1=C[C@@H](CNC(=O)CCCC(=O)O)[C@H](C(C)C)C[C@H]1Cc1nc2ccc(Cl)cc2[nH]1 the results were 3T3 cytotox -30%, Luciferase inh inactive, NPR1 antag 0%, HEK293 tox -9% and GPT2 inh inactive.
`O=C(NC1CCCN(c2cc(-c3ccccc3)[nH]n2)C1)c1ccc(Br)cc1` (configuration not stated) gave 3T3 cytotox 32µM*, Luciferase inh inactive, NPR1 antag -5%, HEK293 tox 22µM* and GPT2 inh 3%.
Screening COc1ccc(-c2cc(N3CCCN(C(=O)Cc4ccc(Cl)cc4)CC3)n[nH]2)cc1 returned 3T3 cytotox inconclusive, Luciferase inh inactive, NPR1 antag -26%, HEK293 tox 45µM* and GPT2 inh inconclusive.
For Cc1ccc(NC(=O)C2CCN(c3ccnc4ccnn34)CC2)cc1 the results were 3T3 cytotox inconclusive, HEK293 tox inconclusive and GPT2 inh 4%[88.5 µM].
`CN(C1CCCc2ccccc21)S(C)(=O)=O` (configuration not stated) gave 3T3 cytotox -15%[138 µM], Luciferase inh inactive, NPR1 antag -4%[70.6 µM], HEK293 tox -11%[172 µM] and GPT2 inh inactive.
`COc1ccc(-c2cc(C(=O)NCC(C)C)c3c(C4CCNC4)nn(C)c3n2)cc1` (configuration not stated) gave 3T3 cytotox 20µM*, HEK293 tox inconclusive and GPT2 inh inactive.
Screening Clc1cccc(-c2cnc([C@@H]3COCCN3C3CCCCC3)[nH]2)c1 returned 3T3 cytotox inconclusive, Luciferase inh inactive, NPR1 antag -2%[70.6 µM], HEK293 tox 79µM* and GPT2 inh inconclusive.
Screening O=C(Nc1cccc(C(F)(F)F)c1)c1nnn2c1CN(Cc1ccccc1F)C(=O)CC2 returned 3T3 cytotox inconclusive, Luciferase inh inactive, NPR1 antag -8%, HEK293 tox inconclusive and GPT2 inh inactive.
For CC1(CCCCc2ccccc2)COc2ccc(C(=O)NCc3ccncc3)cc2N1 (configuration not stated) the results were 3T3 cytotox inconclusive, Luciferase inh inactive, NPR1 antag inconclusive, HEK293 tox 89µM* and GPT2 inh -25%[88.5 µM].
For COc1ccc(F)cc1-c1ccc(CN2CCCCC2C(=O)NCc2ccccc2)cc1 (configuration not stated) the results were 3T3 cytotox inconclusive and HEK293 tox 32µM*.
For COc1ccccc1CC(=O)N1CCCc2ncc(C(=O)N3CCCC[C@@H]3Cc3ccccc3)cc21 the results were 3T3 cytotox -35%, Luciferase inh inactive, NPR1 antag 0%, HEK293 tox inconclusive and GPT2 inh 1%.
Screening CCn1nccc1C(=O)N1CCCCC1c1noc(COc2ccc(C)cc2)n1 (configuration not stated) returned 3T3 cytotox inconclusive, HEK293 tox inconclusive and GPT2 inh 2%.
Screening O=C1CCCCCN1C1CCN(Cc2ccccc2C(F)(F)F)CC1 returned 3T3 cytotox inconclusive, Luciferase inh inactive, NPR1 antag -7%[70.6 µM], HEK293 tox 79µM* and GPT2 inh inactive.
O=C(NC1CCNCC1)C1CCCN(c2nc(-c3ccccc3)nc3c2CCC3)C1 (configuration not stated) was read as 3T3 cytotox 40µM*, Luciferase inh inactive, NPR1 antag 0%, HEK293 tox inconclusive and GPT2 inh -5%.
CN1CCCCCC(O)c2cc(C(=O)NC3CCN(Cc4ccccc4)CC3)ccc21 (configuration not stated) was read as 3T3 cytotox inconclusive, Luciferase inh inactive, NPR1 antag inconclusive, HEK293 tox 11µM* and GPT2 inh 3%.
`O=C(N[C@H]1CO[C@H]2[C@@H]1OC[C@@H]2n1nnnc1-c1ccc2c(c1)OCO2)c1ccccc1` gave 3T3 cytotox inconclusive, Luciferase inh inactive, NPR1 antag inconclusive, HEK293 tox 79µM* and GPT2 inh 0%[88.5 µM].
`Cc1cccc(-c2nc3ccc(C(=O)NC4CCCCCC4)cc3o2)n1` gave 3T3 cytotox inconclusive, HEK293 tox 79µM* and GPT2 inh -14%[88.5 µM].
Screening COc1ccc(OCC2(C)COc3ccc(C(=O)NCc4ccc(F)cc4)cc3N2)cc1 (configuration not stated) returned 3T3 cytotox 28µM*, Luciferase inh inactive, NPR1 antag -30%[70.6 µM], HEK293 tox 28µM* and GPT2 inh 2%[88.5 µM].
Cn1cc(CN2C[C@@H]3OCC(=O)N[C@@H]3C2)c2ccccc21 was read as 3T3 cytotox 112µM*, Luciferase inh inactive, NPR1 antag -1%[70.6 µM], HEK293 tox inconclusive and GPT2 inh -25%[88.5 µM].
